The list is not random: actives were taken first. Their share in the collection is about 19%.
ELG1 DNA repair: inhibitors of ELG1-dependent DNA repair in HEK293T cells. HEK293T ELG1-luciferase reporter, luminescence, 16 h; DNA damage induced by 5-fluorouridine. Potency, µM (series often up to 46.1 µM), without a hit: at the top dose activity change, negative = inhibition, actives largely listed as inhibitors. 330,000 compounds, 2.3% hits; further: potency means the concentration at half of the fitted maximal effect; nearly all actives have a fitted effect of over 55% in size
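In this reporter screen, reduction of luminescence relative to DMSO vehicle indicated activity. Compounds and 5-fluorouridine were added together to 2,000 cells per well, incubated for 16 hr at 37 °C, then developed with ONE-Glo.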
DT40 TDP1 no CPT: qHTS for Inhibitors of human tyrosyl-DNA phosphodiesterase 1 (TDP1): qHTS in cells in absence of CPT; 420,000 compounds, 15% hits; Potency, µM (top dose mostly 46.2 µM), for inactives: at the top dose activity change, negative = growth inhibition, actives largely listed as inhibitors; DT40 Tdp1-/- hTDP1 cells, no CPT, ATP luminescence, 48 h; further: potency means the concentration at half of the fitted maximal effect; nearly all actives have a fitted effect of over 55% in size
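Growth of hTDP1-complemented DT40 Tdp1-knockout cells is measured by ATP luminescence after at least 48 hr compound exposure at 37 °C, with DMSO substituting for the 20 nM CPT used in the parallel screen.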
HT1080NT lethal: kills 2HG-producing HT-1080-NT fibrosarcoma cells | 360,000 compounds, 1.6% hits | HT-1080-NT fibrosarcoma viability, CellTiter-Glo ATP luminescence, 48 h | Potency, µM (titrated, usually from 46.1 µM), without a hit: top-dose activity, negative = less viability, hits mostly cytotoxic;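 further: NT is the 2HG producing partner of a matched IDH1 knockdown line; potency means the concentration at half of the fitted maximal effect; 0% = DMSO-treated cells and -100% = media-only wells without cells; nearly all actives have a fitted effect of over 55% in size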
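Luminescent CellTiter-Glo readout after 48 hours of compound exposure at 37 degrees C defined viability of HT-1080-NT cells. Activity was normalized to DMSO wells and cell-free media wells; concentration-response curves were fitted and assigned curve classes.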
HT1080 IDH1KD tx: toxicity to HT-1080 IDH1 knockdown cells (counter line) | HT-1080 IDH1 knockdown viability, ATP luminescence, 48 h | Potency, µM (titrated, usually from 46.1 µM), inactives show at the highest dose activity, negative = toxicity, actives largely listed as cytotoxic | 360,000 compounds, 2% hits;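 further: potency means the concentration at half of the fitted maximal effect; 0% = DMSO wells and -100% = cell-free medium wells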
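Using the IDH1-knockdown HT-1080 line run in the same batch and compound series as the NT line, viability after 48 h at 37 °C was determined by CellTiter-Glo luminescence and expressed as % activity.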
DT40 TDP1 CPT: DT40-hTDP1 cell growth loss with CPT; Potency, µM (top dose mostly 46.2 µM), without a hit: at the highest dose activity change, negative = growth inhibition, actives largely listed as inhibitors; AID 686979; chicken DT40 Tdp1-/-;hTDP1 cells + 20 nM CPT, ATP luminescence, 48 h; 420,000 compounds, 12% hits; further: potency means the concentration at half of the fitted maximal effect; nearly all actives have a fitted effect of over 55% in size
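Chicken DT40 Tdp1-/- cells stably complemented with human TDP1 were seeded at 400 cells/well in medium containing 20 nM camptothecin, exposed to pin-transferred compounds, and grown at 37 °C for at least 48 hr. Viability was read as ATP luminescence.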
IL1B secr inh: inflammasome signaling inhibition, IL-1 beta readout; THP-1 LPS/ATP IL-1B secretion, AlphaLISA, 16 h; active compounds read low; activity change, % at 57.5 µM; 360,000 compounds, 4.7% hits; in the data active means activity change below about -50%; inconclusive means mostly about -30% to -49%
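THP-1 cells pretreated 1 hr with compounds (up to 57.5 uM final), then stimulated with LPS (250 ng/mL final) plus ATP (1.25 mM final); secreted IL-1B measured by AlphaLISA after 16 hr, decreased signal indicating inhibition.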
Active calls of the source: *. Unless noted, the call rests on the fitted dose curve; in most records, active means well fitted curve in the direction sought with a large enough effect; inconclusive means small, poorly fitted or top-dose-only effect, or another doubt; inactive means no such curve, though single readings can be large; an effect the other way counts as inactive or inconclusive. Unless noted, on the % scale 0 is the no-effect control and ±100 the full control effect.

Screening O=C(COc1ccc(Cl)cc1)N(Cc1ccccc1)c1nc(-c2ccccc2)cs1 returned ELG1 DNA repair inconclusive, DT40 TDP1 no CPT 26µM*, HT1080NT lethal 8%, HT1080 IDH1KD tx 9%, DT40 TDP1 CPT inconclusive and IL1B secr inh 8.
Screening CN(C)c1ccc(/C=C/c2ccnc3ccccc23)cc1[N+](=O)[O-] returned DT40 TDP1 no CPT -11% and DT40 TDP1 CPT -2%.
Screening Cc1cc2c(cc3c(SCC(=O)Nc4ccc(Cl)cc4F)nncn32)o1 returned DT40 TDP1 no CPT -77% and DT40 TDP1 CPT inconclusive.
For NCCSc1nc2ccccc2s1 the results were DT40 TDP1 no CPT 11µM* and DT40 TDP1 CPT inconclusive.
CCC(C(=O)NCCc1ccc(OC)c(OC)c1OC)n1nc(C)c2sc3ccccc3c2c1=O (centres undefined) was read as DT40 TDP1 no CPT 12µM* and DT40 TDP1 CPT 9.2µM*.
Screening C[C@]12CCC(=O)C=C1CC[C@@H]1[C@@H]2[C@@H](O)C[C@]2(C=O)[C@@H](C(=O)CO)CC[C@@H]12 returned ELG1 DNA repair 13%, DT40 TDP1 no CPT -8%, HT1080NT lethal 12%, HT1080 IDH1KD tx 0%, DT40 TDP1 CPT -3% and IL1B secr inh -21.
`CCN(Cc1ccncc1)C(=O)c1cc(COc2ccc(OC)cc2Cl)on1` gave ELG1 DNA repair inconclusive, DT40 TDP1 no CPT inconclusive, HT1080NT lethal -4%, HT1080 IDH1KD tx -10%, DT40 TDP1 CPT 16µM* and IL1B secr inh -23.
`CCN(CC)c1ccc(/C=C2\C(=O)c3ccc(C(=O)O)cc3C2=O)cc1` gave ELG1 DNA repair inconclusive, DT40 TDP1 no CPT -1%, HT1080NT lethal 1%, HT1080 IDH1KD tx 6%, DT40 TDP1 CPT 3% and IL1B secr inh 18.
For COCc1ccc(C(=O)NC2CCCc3c2cnn3-c2ccc(C)c(C)c2)o1 (centres undefined) the results were ELG1 DNA repair inconclusive, DT40 TDP1 no CPT inconclusive, HT1080NT lethal inconclusive, HT1080 IDH1KD tx 1%, DT40 TDP1 CPT 18µM* and IL1B secr inh 4.
`COc1ccc(-c2c(C#N)sc(C(N)=O)c2-c2ccc(OC)cc2)cc1` gave ELG1 DNA repair 0%, DT40 TDP1 no CPT 10µM*, HT1080NT lethal -10%, HT1080 IDH1KD tx -1%, DT40 TDP1 CPT inconclusive and IL1B secr inh 23.
`Cc1ccc(OCc2cc(C(=O)NC3CCc4ccccc43)no2)cn1` (centres undefined) gave ELG1 DNA repair -1%, DT40 TDP1 no CPT 13µM*, HT1080NT lethal -21%, HT1080 IDH1KD tx -10%, DT40 TDP1 CPT 18µM* and IL1B secr inh 37.
`Cc1ccsc1C(=O)Nc1cccc(-n2cnnn2)c1` gave ELG1 DNA repair 9%, DT40 TDP1 no CPT -3%, HT1080NT lethal -1%, HT1080 IDH1KD tx 0%, DT40 TDP1 CPT -4% and IL1B secr inh -11.
Screening COc1ccc(-n2nc3c(N4CCCC(C(=O)NCCc5ccc(C)cc5)C4)nnc(C)c3c2C)cc1 (centres undefined) returned DT40 TDP1 no CPT 3.7µM* and DT40 TDP1 CPT 3.3µM*.
`COc1ccccc1COn1c(=O)c(-c2ccco2)[n+]([O-])c2ccccc21` gave ELG1 DNA repair inconclusive, DT40 TDP1 no CPT 18µM*, HT1080NT lethal 5%, HT1080 IDH1KD tx 6%, DT40 TDP1 CPT 15µM* and IL1B secr inh -7.
Screening CC1CCN(C(C)C(=O)Nc2ccccc2-c2ccccc2)CC1 (centres undefined) returned ELG1 DNA repair 10%, DT40 TDP1 no CPT inconclusive, HT1080NT lethal -25%, HT1080 IDH1KD tx -15%, DT40 TDP1 CPT inconclusive and IL1B secr inh 0.
Screening CCCN1CNc2c(c(=O)[nH]c(=S)n2CCc2ccccc2Cl)C1 returned DT40 TDP1 no CPT 11µM*, HT1080NT lethal 5%, HT1080 IDH1KD tx 7% and DT40 TDP1 CPT inconclusive.
Screening CCn1c(=O)n(CC)c2cc(N3CCCC3)c(NC(=O)c3cccc(C)c3)cc21 returned ELG1 DNA repair -2%, DT40 TDP1 no CPT 16µM*, HT1080NT lethal -7%, HT1080 IDH1KD tx -15%, DT40 TDP1 CPT 21µM* and IL1B secr inh inconclusive.
CCCc1ccc(S(=O)(=O)N(C)S(=O)(=O)c2ccc(F)cc2)cc1 was read as ELG1 DNA repair -9%, DT40 TDP1 no CPT 0%, HT1080NT lethal 16%, HT1080 IDH1KD tx 2%, DT40 TDP1 CPT -20% and IL1B secr inh -5.
Screening Fc1ccc(NC(=S)Nc2cc(Cl)ccc2Cl)cc1 returned ELG1 DNA repair -2%, DT40 TDP1 no CPT inconclusive, HT1080NT lethal 8%, HT1080 IDH1KD tx 6%, DT40 TDP1 CPT 5.8µM* and IL1B secr inh 18.
For COCOCCn1cc(CN2CCS(=O)(=O)N(Cc3ccc(-c4ccncc4)cc3)C(C)C2=O)nn1 (centres undefined) the results were DT40 TDP1 no CPT -16%, HT1080NT lethal 18%, HT1080 IDH1KD tx 13%, DT40 TDP1 CPT -18% and IL1B secr inh 4.
For CCCCNc1nnc(SCC(=O)c2c(N)n(C3CC3)c(=O)[nH]c2=O)s1 the results were ELG1 DNA repair -1%, DT40 TDP1 no CPT 3%, HT1080NT lethal 4%, HT1080 IDH1KD tx -2%, DT40 TDP1 CPT -10% and IL1B secr inh 14.
Screening COc1ccc2c3c([nH]c2c1)C1CC2C(CC(O)C(OC)C2CO)CN1CC3 (centres undefined) returned ELG1 DNA repair 0%, DT40 TDP1 no CPT 1%, HT1080NT lethal 3%, HT1080 IDH1KD tx -1%, DT40 TDP1 CPT 3% and IL1B secr inh 11.
For O=[N+]([O-])c1cccc(N/N=C/c2ccc(N3CCOCC3)cc2)c1 the results were ELG1 DNA repair inconclusive, DT40 TDP1 no CPT 16µM*, HT1080NT lethal -23%, HT1080 IDH1KD tx inconclusive, DT40 TDP1 CPT 18µM* and IL1B secr inh -63*.
For Cn1c(=O)[nH]c(=O)c2c1nc(SCC(O)CCl)n2Cc1ccccc1 (centres undefined) the results were ELG1 DNA repair 12%, DT40 TDP1 no CPT inconclusive, HT1080NT lethal -9%, HT1080 IDH1KD tx -11%, DT40 TDP1 CPT 12µM* and IL1B secr inh 11.
COc1ccccc1CNC(=O)C1CCN(c2nnc(C)c3c(C)n(-c4ccccc4)nc23)CC1 was read as DT40 TDP1 no CPT -22% and DT40 TDP1 CPT 16%.
`CCOC(=O)c1ccc(N2C(=O)C(O)=C(C(C)=O)C2c2ccc([N+](=O)[O-])cc2)cc1` (centres undefined) gave ELG1 DNA repair 8%, DT40 TDP1 no CPT -7%, HT1080NT lethal 6%, HT1080 IDH1KD tx 7%, DT40 TDP1 CPT 4% and IL1B secr inh -9.
Screening COc1cc(SC)ccc1C(=O)Nc1ccc(C)cc1 returned ELG1 DNA repair inconclusive, DT40 TDP1 no CPT inconclusive, HT1080NT lethal -3%, HT1080 IDH1KD tx -3%, DT40 TDP1 CPT -18% and IL1B secr inh -57*.

From PubChem
